Measurements published in PubChem BioAssay (NCATS).
Values without a mark were called inactive. Results filed as inconclusive are left out. Entries that show only a call come without a potency. Calls of active or inactive are those of the source. Calls come from the whole dose curve; as a rule, active = well fitted curve in the direction sought with a large enough effect; inconclusive = small, poorly fitted or top-dose-only effect, or another doubt; inactive = no such curve, though single readings can be large; an effect the other way counts as inactive or inconclusive.

Columns and labels:
[1] = Primary qHTS for inhibitors of nuclear receptor binding SET domain protein 2 (NSD2) in an RCH-ACV wild type WT cells (2C) (AID 1645877); note: nearly all actives have a fitted effect of over 70% in size; note: potency is the fitted concentration of half-maximal effect
[2] = target: Glutathione peroxidase 1 (Homo sapiens) (UniProt P07203); assay: Primary qHTS Assay for Inhibitors of Recombinant Selenoprotein Glutathione Peroxidase 1 (GPX1) (AID 1845191); note: nearly all actives have a fitted effect of over 65% in size
Chain of Glutathione peroxidase 1 (Homo sapiens) (P07203 whole entry, looked up): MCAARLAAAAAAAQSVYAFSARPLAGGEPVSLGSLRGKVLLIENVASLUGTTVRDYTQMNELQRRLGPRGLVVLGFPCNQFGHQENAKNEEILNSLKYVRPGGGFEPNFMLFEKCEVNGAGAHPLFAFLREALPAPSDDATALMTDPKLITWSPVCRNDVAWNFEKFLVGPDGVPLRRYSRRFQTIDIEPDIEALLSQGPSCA
How it was run: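 GR-coupled readout: NADPH consumption tracked by fluorescence, ex 340/em 450 nm, at t=0 and after 15 min at RT. Final mix 10 nM GPX1, 1 mM GSH, 0.5 mM CHP, 0.5 mM NADPH, 100 nM GR, 0.01% BSA, following 30 min enzyme–compound preincubation.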

[3] = target: Phospholipid hydroperoxide glutathione peroxidase GPX4 (Homo sapiens) (UniProt P36969); assay: Primary qHTS Assay for Inhibitors of Recombinant Selenoprotein Glutathione Peroxidase 4 (GPX4) (AID 1845192); note: nearly all actives have a fitted effect of over 65% in size
Chain of Phospholipid hydroperoxide glutathione peroxidase GPX4 (Homo sapiens) (P36969 whole entry, looked up): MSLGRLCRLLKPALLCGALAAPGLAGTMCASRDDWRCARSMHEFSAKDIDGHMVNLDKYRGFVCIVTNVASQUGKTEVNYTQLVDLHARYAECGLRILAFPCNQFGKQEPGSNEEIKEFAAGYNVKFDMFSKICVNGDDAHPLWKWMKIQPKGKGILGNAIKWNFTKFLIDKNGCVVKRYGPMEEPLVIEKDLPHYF
How it was run: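 Steps: GPX4 plus compound, 30 min RT; add GR/GSH/NADPH master mix; start with cumene hydroperoxide; read 340/450 nm fluorescence at 0 and 15 min. Finals were 200 nM GPX4, 1 mM GSH, 0.5 mM CHP, 0.5 mM NADPH, 100 nM GR.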

[4] = target: Luciferin 4-monooxygenase (Photinus pyralis) (UniProt P08659); assay: Primary firefly luciferase (FLuc) qHTS assay for identification of artifact compounds. (AID 1845220); note: nearly all actives have a fitted effect of over 60% in size; note: potency is the fitted concentration of half-maximal effect
How it was run: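 Titrated compounds were incubated 15 min at RT, protected from light, with luciferin and ATP at 10 uM; reaction started with 10 nM FLuc, luminescence imaged at 5 min, and concentration-response fitted by Hill equation.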

[5] = tested on: Nanoluciferase (engineered Oplophorus gracilirostris luciferase); assay: Primary Nanoluciferase (NLuc) qHTS assay for identification of artifact compounds. (AID 1845222);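 note: NLuc secreted into diluted conditioned medium of S16 cells; series mostly up to about 54 µM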
How it was run: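 qHTS format, against NLuc in S16 cell-conditioned medium. Nano-Glo substrate 1:100 was added after 15 min at room temperature. Luminescence was taken after a further 5 min.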

[6] = Primary redox qHTS assay for identification of artifact compounds. (AID 1845223)
How it was run: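 Redox-cycling detection via DTT (250 uM final) oxidation coupled to Amplex Red (25 uM)/HRP (250 mU/mL) in HBSS. 15 min preincubation plus 30 min after DTT, room temperature. Ex/Em 525/598 nm; 4-parameter Hill fit against DMSO and 10 uM DA3003.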

Compound | Potency [1] | Potency [2] | Potency [3] | Potency [4] | Potency [5] | Potency [6] | outcome [1] | outcome [4] | activity, negative = inhibition [5] | redox activity (% of DA3003) [6]
Cc1cc(O)cc(O[C@@H]2O[C@H](CO)[C@@H](O)[C@H](O)[C@H]2O)c1 | inactive | inactive | inactive | inactive | inactive | inactive |  |  |  | 
CC(C)CC(=O)OC1OC=C(CO[C@@H]2O[C@H](CO)[C@@H](O)[C@H](O)[C@H]2O)C2CC(O)C(O)(CO)C12 (stereo partly specified) | inactive | inactive | inactive | inactive | inactive | inactive |  |  |  | 
CC(C)C(CO)Nc1nc(Nc2cc(N)cc(Cl)c2)c2ncn(C(C)C)c2n1 (stereo unspecified) | 6.49 µM (active) | inactive | inactive | inactive | inactive | inactive |  |  |  | 
CCn1cc(NC(=S)Nc2cc(Cl)ccc2OC)c(C(N)=O)n1 | inactive | inactive | inactive | inactive | inactive | inactive |  |  |  | 
Cc1c2cc(c(C(=O)O)c1C)OC1OC(C(O)C(O)C1O)C(O)C(O)C1OC(O2)C(O)C(O)C1O (stereo unspecified) | inactive | inactive | inactive | inactive | inactive | inactive |  |  |  | 
O=C(/C=C/c1ccc(O)cc1)OC1[C@H](O)CC(O)(C(=O)O)C[C@H]1O (stereo partly specified) | inactive | inactive | inactive | inactive | inactive | inactive |  |  |  | 
COC(=O)C1=CO[C@@H](O[C@@H]2O[C@H](CO)[C@@H](O)[C@H](O)[C@H]2O)[C@@H]2C(CO)=CC[C@]12O | inactive | inactive | inactive | inactive | inactive | inactive |  |  |  | 
O=C(O[C@H]1[C@@H]2C=CO[C@@H](O[C@@H]3O[C@H](CO)[C@@H](O)[C@H](O)[C@H]3O)[C@@H]2[C@@]2(CO)O[C@@H]12)c1ccccc1 | inactive | inactive | inactive | inactive | inactive | inactive |  |  |  | 
CC(=O)O[C@H]1[C@H](O[C@H]2[C@@H]3C=CO[C@@H](O[C@@H]4O[C@H](CO)[C@@H](O)[C@H](O)[C@H]4O)[C@@H]3[C@@]3(CO)O[C@@H]23)O[C@@H](C)[C@H](OC(=O)/C=C/c2ccccc2)[C@H]1OC(=O)/C=C/c1ccccc1 |  | inactive | inactive |  |  |  | inactive [at 9.23 µM] | inactive [at 11.6 µM] | 2.49% [at 11.6 µM] | 5.63% [at 11.5 µM]
N#Cc1ccc(C(=O)N2CCC3(CC2)N=C(N)c2c(F)ccc(F)c2N3)cn1 | inactive | inactive | inactive | inactive | inactive | inactive |  |  |  | 
CC(=O)OC1CC2(C)C3=CCC4(C)C5C(O)C(O)C(C(C)C)C5(C)CCC4(C)C3CCC2C(C)(C)C1OC1OC(CO)C(O)C(O)C1O (stereo unspecified) | inactive | inactive | inactive | inactive | inactive | inactive |  |  |  | 
CC[C@@H](N)CNc1ccnc(-c2cc(-c3cnn(C)c3)ccc2O)n1 | 1.03 µM (active) | inactive | inactive | inactive | inactive | inactive |  |  |  | 
CCOc1cc(N2CCC(O)CC2)ccc1Nc1ncc2c(n1)N(C1CCCC1)CCC(=O)N2C | 1.83 µM (active) | inactive | inactive | inactive | inactive | inactive |  |  |  | 
CC/C=C\[C@H](O)[C@H](O)C1=C(C)C(=O)[C@]2(O1)C(=O)N[C@@](OC)(C(=O)c1ccccc1)[C@@H]2O | inactive | inactive | inactive | inactive | inactive | inactive |  |  |  | 
C/C=C/c1ccc2oc(-c3ccc(O)c(OC)c3)c(C)c2c1 | 16.3 µM (active) | inactive | inactive | 26.9 µM (active) | inactive | inactive |  |  |  | 
COc1cc(O)c2c(c1)C1=CC(O)C(O)CC1(C)OC2=O (stereo unspecified) | inactive | inactive | inactive | inactive | inactive | inactive |  |  |  | 
C=C1OC2CC(C(=O)O)C=CC2NC1=O (stereo unspecified) | inactive | inactive | inactive | inactive | inactive | inactive |  |  |  | 
OCC(CO[C@@H]1O[C@H](CO)[C@@H](O)[C@H](O)[C@H]1O)c1ccc2c(c1)OCO2 (stereo partly specified) | inactive | inactive | inactive | inactive | inactive | inactive |  |  |  | 
COc1cc(C2Oc3c(OC)cc(CCCO)cc3C2CO)ccc1O[C@H]1O[C@H](C)[C@@H](O)[C@H](O)[C@@H]1O (stereo partly specified) | inactive | inactive | inactive | inactive | inactive | inactive |  |  |  | 
CC(=O)c1ccc2c(c1)C(O)C(C(C)(C)O)O2 (stereo unspecified) | inactive | inactive | inactive | inactive | inactive | inactive |  |  |  | 
COC(=O)[C@@H](O)[C@H]1[C@@]2(C)CC3(O)[C@@H](C(=O)[C@H]2O)[C@]24O[C@]25CC(=O)O[C@@H](c2ccoc2)[C@]5(C)CCC4[C@]13C (stereo partly specified) | inactive | inactive | inactive | inactive | inactive | inactive |  |  |  | 
